{"source": "paper PMC4336329", "about": "(PLoS ONE, 2015)", "note": "Screen size: about 310,000 compounds; about 2,200 (0.71%) showed an effect of 50% or more. The effect is printed as a negative number. Many of the other results were omitted from the sample, so strong results are more common in it than they were.", "data": [{"biological_target": "human ether-à-go-go-related gene (hERG) potassium channel (human, UniProt Q12809)", "sequence (Q12809 whole entry, looked up)": "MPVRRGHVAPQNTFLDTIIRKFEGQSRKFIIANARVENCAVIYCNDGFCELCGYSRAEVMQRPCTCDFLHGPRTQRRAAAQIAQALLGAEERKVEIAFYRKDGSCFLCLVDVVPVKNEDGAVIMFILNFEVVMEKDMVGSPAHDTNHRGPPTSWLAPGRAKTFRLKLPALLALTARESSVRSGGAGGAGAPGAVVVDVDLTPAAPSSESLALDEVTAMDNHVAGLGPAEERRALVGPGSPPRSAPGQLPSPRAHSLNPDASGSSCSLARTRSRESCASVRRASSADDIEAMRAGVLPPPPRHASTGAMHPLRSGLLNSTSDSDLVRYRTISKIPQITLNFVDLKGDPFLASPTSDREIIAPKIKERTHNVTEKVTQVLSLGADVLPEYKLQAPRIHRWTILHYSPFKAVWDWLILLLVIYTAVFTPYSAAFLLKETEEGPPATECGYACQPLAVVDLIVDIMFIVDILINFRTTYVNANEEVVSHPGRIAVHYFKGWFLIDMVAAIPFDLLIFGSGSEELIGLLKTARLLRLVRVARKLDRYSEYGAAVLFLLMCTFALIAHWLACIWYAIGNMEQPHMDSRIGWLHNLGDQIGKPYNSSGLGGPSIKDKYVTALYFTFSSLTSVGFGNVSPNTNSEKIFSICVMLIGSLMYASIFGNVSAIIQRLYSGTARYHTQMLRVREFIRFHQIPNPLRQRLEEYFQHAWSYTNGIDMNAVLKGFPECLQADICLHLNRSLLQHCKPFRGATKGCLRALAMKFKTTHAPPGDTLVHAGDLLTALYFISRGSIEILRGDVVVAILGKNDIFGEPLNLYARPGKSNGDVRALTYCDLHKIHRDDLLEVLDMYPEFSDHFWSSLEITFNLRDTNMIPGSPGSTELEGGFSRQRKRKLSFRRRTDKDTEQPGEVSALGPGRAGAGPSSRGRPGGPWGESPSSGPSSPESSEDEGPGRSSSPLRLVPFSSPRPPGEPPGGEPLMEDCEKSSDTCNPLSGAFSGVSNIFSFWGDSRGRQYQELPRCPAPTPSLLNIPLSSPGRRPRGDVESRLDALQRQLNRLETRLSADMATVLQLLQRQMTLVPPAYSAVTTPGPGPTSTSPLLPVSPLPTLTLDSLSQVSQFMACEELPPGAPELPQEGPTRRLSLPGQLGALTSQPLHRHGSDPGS", "test": "primary screen, population patch clamp on CHO cells stably expressing hERG; higher = less effect of the substance", "units": {"hERG current change (%, negative = inhibition) at 1uM": "%"}, "values": [{"smiles": "Cc1c(C#N)c2ccccc2n1CC(=O)NC(C)c1ccccc1", "note": "(centres unmarked)", "hERG current change (%, negative = inhibition) at 1uM": 4.94}, {"smiles": "CC(C)[C@H](NC(=O)N1CC(=O)Nc2ccccc21)C(=O)Nc1nccs1", "hERG current change (%, negative = inhibition) at 1uM": 24.4}, {"smiles": "Cc1sc(NC(=O)CCl)c(C(=O)c2ccccc2)c1C", "hERG current change (%, negative = inhibition) at 1uM": 15.1}, {"smiles": "CCCCN(C)C(=O)C1CCN(C/C(C)=C/c2ccccc2)CC1.O=C(O)C(=O)O", "hERG current change (%, negative = inhibition) at 1uM": -54.3}, {"smiles": "c1ccc(CN2CCC(Nc3ncnc4sccc34)CC2)cc1", "hERG current change (%, negative = inhibition) at 1uM": -31.2}, {"smiles": "CN(CC1CCN(CCc2cccc(C(F)(F)F)c2)CC1)C(=O)c1ccc(F)cc1F", "hERG current change (%, negative = inhibition) at 1uM": -35.9}, {"smiles": "CCOC(=O)C1CCN(C(=O)c2sccc2Cl)CC1", "hERG current change (%, negative = inhibition) at 1uM": 12.5}, {"smiles": "Cl.c1ccc(CNc2c3c(nc4ccccc24)CCC3)cc1", "hERG current change (%, negative = inhibition) at 1uM": -75.8}, {"smiles": "Cc1cc(Cl)ccc1Oc1ncnc2oc(-c3ccccc3)cc12", "hERG current change (%, negative = inhibition) at 1uM": 6.84}, {"smiles": "C/C=C(\\C)C(=O)NCCN1C2=NC[C@H](C)N2C[C@@H]1Cc1ccc(OC)cc1", "hERG current change (%, negative = inhibition) at 1uM": 7.75}, {"smiles": "CCC(C)NC(=O)Cn1nc(Cc2ccncc2)c2ccccc2c1=O", "note": "(centres unmarked)", "hERG current change (%, negative = inhibition) at 1uM": 10.1}, {"smiles": "Cc1cccc(NC(=O)c2c(F)c(F)c(F)c(F)c2F)c1", "hERG current change (%, negative = inhibition) at 1uM": -0.482}, {"smiles": "CCOC(=O)C1CCN(CC(O)COCc2ccc3c(c2)OCO3)CC1.Cl", "note": "(centres unmarked)", "hERG current change (%, negative = inhibition) at 1uM": 1.96}, {"smiles": "O=C(O)c1cccc(N=NN2CCCCCC2)c1", "hERG current change (%, negative = inhibition) at 1uM": 8.11}, {"smiles": "O=C(CSc1nc(-c2ccccc2)cc(=O)[nH]1)Nc1ccc(F)c(F)c1", "hERG current change (%, negative = inhibition) at 1uM": 12.9}, {"smiles": "Cc1sc2ncn(CC(=O)N3CCC(C(N)=O)CC3)c(=O)c2c1S(=O)(=O)N1CCOCC1", "hERG current change (%, negative = inhibition) at 1uM": 10.1}, {"smiles": "CCOC(=O)C1(CCCc2ccccc2)CCN(C(=O)CSC)CC1", "hERG current change (%, negative = inhibition) at 1uM": 3.88}, {"smiles": "C=CCn1c(SCCN2CCCC2)nc2c([nH]c3ccccc32)c1=O", "hERG current change (%, negative = inhibition) at 1uM": -63.9}, {"smiles": "Cc1ccccc1NC(=O)/C(=C\\c1cccs1)NC(=O)c1ccco1", "hERG current change (%, negative = inhibition) at 1uM": -3.3}, {"smiles": "CCn1ncc(CN2CCC(Oc3cc(C(=O)NC4CC4)ccc3OC)CC2)c1C", "hERG current change (%, negative = inhibition) at 1uM": 1.05}, {"smiles": "CCOc1ccc(N2C(=O)CC(N3CCN(C4CCc5ccccc5C4)CC3)C2=O)cc1", "note": "(centres unmarked)", "hERG current change (%, negative = inhibition) at 1uM": -65.5}, {"smiles": "CCN(CC(=O)Nc1ccc(OC(F)F)cc1)C1CCCCC1", "hERG current change (%, negative = inhibition) at 1uM": -61.6}, {"smiles": "CC(C)(C)NCC(O)(c1ccc(Cl)cc1)c1ccc(Cl)cc1", "hERG current change (%, negative = inhibition) at 1uM": 13}, {"smiles": "CCCCOP(=O)(OCCCC)C(O)c1ccc(N(C)C)cc1", "note": "(centres unmarked)", "hERG current change (%, negative = inhibition) at 1uM": 12.5}, {"smiles": "O=C(c1cccs1)N1CCN(C(=O)N2CCOCC2)CC1", "hERG current change (%, negative = inhibition) at 1uM": 15.2}, {"smiles": "Cc1c(CC(=O)O)c(=O)oc2c(C)c3occ(-c4ccccc4)c3cc12", "hERG current change (%, negative = inhibition) at 1uM": 19.9}, {"smiles": "Cc1ccc(CN2C(=O)CN=C(c3ccccc3)c3ccccc32)cc1", "hERG current change (%, negative = inhibition) at 1uM": 2.73}, {"smiles": "Cc1cc(C)n2nc(C(=O)N3CCN(c4ccc([N+](=O)[O-])cc4)CC3)nc2n1", "hERG current change (%, negative = inhibition) at 1uM": -77.6}, {"smiles": "c1ccc2[nH]c(NCCCN3CCOCC3)nc2c1", "hERG current change (%, negative = inhibition) at 1uM": 14.6}, {"smiles": "COc1ccc(S(=O)(=O)Nc2ccc(NC(C)=O)cc2)cc1Cl", "hERG current change (%, negative = inhibition) at 1uM": 10.3}, {"smiles": "O=C(NCC(c1ccco1)N1CCCC1)c1ccccc1Sc1ccc(C(F)(F)F)cc1[N+](=O)[O-]", "note": "(centres unmarked)", "hERG current change (%, negative = inhibition) at 1uM": 4.07}, {"smiles": "Cc1cc(-n2cccn2)ccc1CN1CCN(C2CCCC2)C(CCO)C1", "note": "(centres unmarked)", "hERG current change (%, negative = inhibition) at 1uM": -54.2}, {"smiles": "Cc1ccc(S(=O)(=O)Cn2nnnc2C(CC(C)C)N2CCN(C(=O)c3ccco3)CC2)cc1.Cl", "note": "(centres unmarked)", "hERG current change (%, negative = inhibition) at 1uM": 7.63}, {"smiles": "CC(Nc1nc(N2CCNCC2)nc2ccccc12)c1ccccc1", "note": "(centres unmarked)", "hERG current change (%, negative = inhibition) at 1uM": -31.7}, {"smiles": "C=CCN(CC=C)CCOc1cc(C)ccc1[N+](=O)[O-].O=C(O)C(=O)O", "hERG current change (%, negative = inhibition) at 1uM": 6.69}, {"smiles": "Cc1cc2oc(=O)cc(CN3CCN(Cc4ccccc4)CC3)c2cc1Cl", "hERG current change (%, negative = inhibition) at 1uM": 0.748}, {"smiles": "NNC(=O)C1CC(O)CN1S(=O)(=O)c1ccc(Cl)cc1", "note": "(centres unmarked)", "hERG current change (%, negative = inhibition) at 1uM": 6.56}, {"smiles": "CCOc1ccccc1CN1CCN(Cc2ccon2)CC1CCO", "note": "(centres unmarked)", "hERG current change (%, negative = inhibition) at 1uM": -7.08}, {"smiles": "COC(=O)C1=C(C)N(C)C(=O)NC1c1c(O)ccc2ccccc12", "note": "(centres unmarked)", "hERG current change (%, negative = inhibition) at 1uM": 6.78}, {"smiles": "COc1ccc(C(CCNCc2ccc(N(C)C)cc2)c2ccccc2)cc1", "note": "(centres unmarked)", "hERG current change (%, negative = inhibition) at 1uM": -56.4}, {"smiles": "Cc1ccc(NC(=O)CN2CCC(C(=O)c3ccc(F)cc3)CC2)cc1", "hERG current change (%, negative = inhibition) at 1uM": -50.1}, {"smiles": "Cc1ccc(CN2C3CCCC2CC(NC(=S)NCc2ccccc2)C3)cc1", "note": "(centres unmarked)", "hERG current change (%, negative = inhibition) at 1uM": -54.4}, {"smiles": "Cc1cccn2c(=O)c3cc(C(=O)NCC4CCCO4)c(=N)n(CCN4CCOCC4)c3nc12", "note": "(centres unmarked)", "hERG current change (%, negative = inhibition) at 1uM": -50.1}, {"smiles": "Cc1ccc(OCCCCN2CCC(C)CC2)cc1.O=C(O)C(=O)O", "hERG current change (%, negative = inhibition) at 1uM": -0.565}, {"smiles": "COc1ccc(/C=C(/NC(=O)c2ccc([N+](=O)[O-])cc2)C(=O)NC(C)(C)C)cc1", "hERG current change (%, negative = inhibition) at 1uM": -10.7}, {"smiles": "CCOC(=O)C1(CCOc2ccccc2)CCN(Cc2ccccc2O)CC1", "hERG current change (%, negative = inhibition) at 1uM": -8.86}, {"smiles": "NNC(=O)c1nc(-c2ccccc2)n2c1CCCCC2", "hERG current change (%, negative = inhibition) at 1uM": 0.842}, {"smiles": "CCOC(=O)C1=C(C)NC(=S)N(C(C)=O)C1c1ccc(Cl)cc1", "note": "(centres unmarked)", "hERG current change (%, negative = inhibition) at 1uM": 9.38}, {"smiles": "O=C(Nc1ccnn1C1CCN(Cc2ccccn2)CC1)c1cccc(F)c1", "hERG current change (%, negative = inhibition) at 1uM": 6.56}, {"smiles": "COC(=O)[C@@H]1C[C@]2(OC(=O)c3ccccc3)C=CC(=O)C[C@@H]2N1C(=O)OCc1ccccc1", "hERG current change (%, negative = inhibition) at 1uM": 11.9}, {"smiles": "N#Cc1cc2c(nc1SCC(=O)NCc1ccc3c(c1)OCO3)CCCCC2", "hERG current change (%, negative = inhibition) at 1uM": 1.91}, {"smiles": "Cc1oc(-c2ccccc2Cl)nc1CN1C(=O)CN=C(c2ccccc2)c2ccccc21", "hERG current change (%, negative = inhibition) at 1uM": 9.3}, {"smiles": "CN1C2CCC1CC(NC(=O)c1ccc([N+](=O)[O-])cc1)C2", "note": "(centres unmarked)", "hERG current change (%, negative = inhibition) at 1uM": 12.1}]}]}
